Measured values taken from PubChem BioAssay AID1159580 (chemical genetic matrix, 2015).
The whole screen tested about 5,500 compounds, of which about 2,000 (36%) were called active. Inconclusive results (about 18%) are left out. Cut-off read from the data, not from the text of the source: active = normalized growth mostly below about 0.91 (no sharp cut-off); inconclusive = no clear call, values can overlap the other calls; inactive = mostly above about 0.92. The list shows a part of the results.

Test: chemical genetic growth profiling, strain panel (AID 1159580);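 note: tested at 20 µM; growth read once vehicle control cultures reached saturation at 30 °C; 1 = growth at the plate median or of vehicle wells; lower values mean less growth of the strain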
Conditions: growth OD

Measured: normalized growth

NC[C@@H]1O[C@H](O[C@@H]2[C@@H](CO)OC(O[C@@H]3[C@@H](O)[C@H](N)C[C@H](N)[C@H]3O[C@H]3O[C@H](CO)[C@@H](O)[C@H](O)[C@H]3N)[C@@H]2O)[C@H](N)[C@@H](O)[C@@H]1O (stereo partly drawn)
inactive: S. cerevisiae deletion strains, locus YJR043C, strain POL32, stronger effect = lower value 0.936 | S. cerevisiae deletion strains, locus YJR066W, strain TOR1, stronger effect = lower value 0.945 | S. cerevisiae deletion strains, locus YKL009W, strain mrt4, stronger effect = lower value 0.982 | S. cerevisiae deletion strains, locus YKL068W, stronger effect = lower value 0.993 | S. cerevisiae deletion strains, locus YKL085W, strain MDH1 (second series), stronger effect = lower value 0.995 | S. cerevisiae deletion strains, locus YKL085W, strain MDH1, stronger effect = lower value 0.995 | S. cerevisiae deletion strains, locus YKL160W, strain elf1, stronger effect = lower value 0.996 | S. cerevisiae deletion strains, locus YKL190W, strain CNB1, stronger effect = lower value 0.988 | S. cerevisiae deletion strains, locus YKR001C, strain vps1, stronger effect = lower value 0.988 | S. cerevisiae deletion strains, locus YKR026C, strain gcn3, stronger effect = lower value 0.992 | S. cerevisiae deletion strains, locus YKR091W, strain srl3, stronger effect = lower value 0.989 | S. cerevisiae deletion strains, locus YLL001W, strain dnm1, stronger effect = lower value 0.985 | S. cerevisiae deletion strains, locus YLL026W, stronger effect = lower value 0.987 | S. cerevisiae deletion strains, locus YLL041C, strain sdh2, stronger effect = lower value 0.993 | S. cerevisiae deletion strains, locus YLR027C, strain aat2, stronger effect = lower value 0.987 | S. cerevisiae deletion strains, locus YLR039C, strain RIC1, stronger effect = lower value 0.983 | S. cerevisiae deletion strains, locus YLR058C, strain SHM2, stronger effect = lower value 0.978 | S. cerevisiae deletion strains, locus YLR102C, strain apc9, stronger effect = lower value 0.989 | S. cerevisiae deletion strains, locus YLR113W, strain HOG1, stronger effect = lower value 0.952 | S. cerevisiae deletion strains, locus YLR221C, strain rsa3, stronger effect = lower value 0.991 | S. cerevisiae deletion strains, locus YLR258W, strain gsy2, stronger effect = lower value 0.993 | S. cerevisiae deletion strains, locus YLR262C, strain YPT6 (second series), stronger effect = lower value 1.01 | S. cerevisiae deletion strains, locus YLR262C, strain YPT6, stronger effect = lower value 0.973 | S. cerevisiae deletion strains, locus YLR268W, strain sec22, stronger effect = lower value 0.986 | S. cerevisiae deletion strains, locus YLR320W, strain mms22, stronger effect = lower value 0.997 | S. cerevisiae deletion strains, locus YLR330W, strain CHS5, stronger effect = lower value 0.998 | S. cerevisiae deletion strains, locus YLR342W, strain FKS1 (second series), stronger effect = lower value 1.09 | S. cerevisiae deletion strains, locus YLR342W, strain FKS1, stronger effect = lower value 0.992 | S. cerevisiae deletion strains, locus YLR357W, strain rsc2, stronger effect = lower value 0.992 | S. cerevisiae deletion strains, locus YLR370C, strain arc18, stronger effect = lower value 0.992 | S. cerevisiae deletion strains, locus YLR371W, strain rom2, stronger effect = lower value 1 | S. cerevisiae deletion strains, locus YLR384C, strain iki3, stronger effect = lower value 0.99 | S. cerevisiae deletion strains, locus YLR418C, strain cdc73, stronger effect = lower value 1.01 | S. cerevisiae deletion strains, locus YML016C, strain PPZ1, stronger effect = lower value 0.992 | S. cerevisiae deletion strains, locus YML032C, strain rad52, stronger effect = lower value 0.98 | S. cerevisiae deletion strains, locus YML120C, strain ndi1, stronger effect = lower value 0.988 | S. cerevisiae deletion strains, locus YML124C, strain tub3, stronger effect = lower value 0.985 | S. cerevisiae deletion strains, locus YMR058W, strain fet3, stronger effect = lower value 0.988 | S. cerevisiae deletion strains, locus YMR078C, strain ctf18, stronger effect = lower value 0.989 | S. cerevisiae deletion strains, locus YMR125W, strain sto1, stronger effect = lower value 0.998 | S. cerevisiae deletion strains, locus YMR129W, stronger effect = lower value 0.998 | S. cerevisiae deletion strains, locus YMR205C, strain PFK2, stronger effect = lower value 0.994 | S. cerevisiae deletion strains, locus YMR223W, strain ubp8, stronger effect = lower value 1.01 | S. cerevisiae deletion strains, locus YMR231W, strain pep5, stronger effect = lower value 1 | S. cerevisiae deletion strains, locus YMR307W, strain GAS1, stronger effect = lower value 1.07 | S. cerevisiae deletion strains, locus YNL067W, strain RPL9B, stronger effect = lower value 0.97 | S. cerevisiae deletion strains, locus YNL071W, strain lat1, stronger effect = lower value 0.987 | S. cerevisiae deletion strains, locus YNL183C, strain NPR1, stronger effect = lower value 0.939 | S. cerevisiae deletion strains, locus YNL209W, strain ssb2, stronger effect = lower value 0.999 | S. cerevisiae deletion strains, locus YNL233W, strain BNI4, stronger effect = lower value 0.995 | S. cerevisiae deletion strains, locus YNL248C, strain rpa49, stronger effect = lower value 0.988 | S. cerevisiae deletion strains, locus YNL250W, strain rad50, stronger effect = lower value 0.991 | S. cerevisiae deletion strains, locus YNL271C, strain bni1, stronger effect = lower value 0.986 | S. cerevisiae deletion strains, locus YNL298W, strain CLA4, stronger effect = lower value 0.989 | S. cerevisiae deletion strains, locus YNL307C, strain MCK1, stronger effect = lower value 0.983 | S. cerevisiae deletion strains, locus YNL322C, strain KRE1 (second series), stronger effect = lower value 0.989 | S. cerevisiae deletion strains, locus YNR049C, strain mso1, stronger effect = lower value 0.993 | S. cerevisiae deletion strains, locus YNR052C, strain pop2, stronger effect = lower value 0.998 | S. cerevisiae deletion strains, locus YOL006C, strain TOP1, stronger effect = lower value 0.932 | S. cerevisiae deletion strains, locus YOL012C, strain htz1 1.06 | S. cerevisiae deletion strains, locus YOL147C, strain pex11, stronger effect = lower value 1 | S. cerevisiae deletion strains, locus YOR001W, strain rrp6, stronger effect = lower value 0.985 | S. cerevisiae deletion strains, locus YOR061W, strain CKA2, stronger effect = lower value 0.973 | S. cerevisiae deletion strains, locus YOR069W, strain VPS5, stronger effect = lower value 0.998 | S. cerevisiae deletion strains, locus YOR070C, strain gyp1, stronger effect = lower value 0.995 | S. cerevisiae deletion strains, locus YOR080W, strain dia2, stronger effect = lower value 0.989 | S. cerevisiae deletion strains, locus YOR083W, strain WHI5, stronger effect = lower value 0.993 | S. cerevisiae deletion strains, locus YOR106W, strain vam3, stronger effect = lower value 0.995 | S. cerevisiae deletion strains, locus YOR136W, strain idh2, stronger effect = lower value 0.98 | S. cerevisiae deletion strains, locus YOR144C, strain elg1, stronger effect = lower value 0.999 | S. cerevisiae deletion strains, locus YOR184W, strain ser1, stronger effect = lower value 0.972 | S. cerevisiae deletion strains, locus YOR231W, strain MKK1, stronger effect = lower value 0.965 | S. cerevisiae deletion strains, locus YOR265W, strain rbl2, stronger effect = lower value 0.992 | S. cerevisiae deletion strains, locus YOR270C, strain vph1, stronger effect = lower value 0.966 | S. cerevisiae deletion strains, locus YOR290C, strain snf2, stronger effect = lower value 0.989 | S. cerevisiae deletion strains, locus YOR316C, strain cot1, stronger effect = lower value 0.979 | S. cerevisiae deletion strains, locus YPL051W, strain arl3, stronger effect = lower value 0.989 | S. cerevisiae deletion strains, locus YPL078C, strain atp4, stronger effect = lower value 0.99 | S. cerevisiae deletion strains, locus YPL106C, strain sse1, stronger effect = lower value 0.967 | S. cerevisiae deletion strains, locus YPL240C, strain hsp82, stronger effect = lower value 0.997 | S. cerevisiae deletion strains, locus YPL241C, strain CIN2, stronger effect = lower value 0.998 | S. cerevisiae deletion strains, locus YPL256C, strain CLN2, stronger effect = lower value 0.968 | S. cerevisiae deletion strains, locus YPR119W, strain clb2, stronger effect = lower value 0.99 | S. cerevisiae deletion strains, locus YPR141C, strain kar3, stronger effect = lower value 0.988 | S. cerevisiae deletion strains, locus YPR163C, strain tif3, stronger effect = lower value 0.998 | S. cerevisiae deletion strains, locus YPR167C, strain met16, stronger effect = lower value 0.999 | S. cerevisiae deletion strains, strain wtn01, stronger effect = lower value 1.02 | S. cerevisiae strains, strain wild type, stronger effect = lower value 0.988
